Screening results as filed in PubChem.
In the library only some 9.3% were active in any assay of this set; here they are far more common.
NPC1 prom act: qHTS Assay for NPC1 Promoter Activators; Potency, µM (series often up to 9.22 µM), for inactives: at the highest dose activation, hits mostly activators; Huh7 NPC1 promoter luciferase reporter, 24 h; AID 485313, 2010; actives 2.4% (n = 320,000); note: % of control where 0% means no effect; nearly all actives have a fitted effect of over 60% in size
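Cells: Huh7 expressing luciferase under the NPC1 promoter, 1500/well. Seeded 2 h, compound added, incubated 24 h at 37 °C. Luciferase reagent, 10 min ambient, then luminescence.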
ELG1 DNA repair: qHTS screen for small molecules that inhibit ELG1-dependent DNA repair in human embryonic kidney (HEK293T) cells expressing luciferase-tagged ELG1; actives 2.3% (n = 330,000); Potency, µM (top dose mostly 46.1 µM), for the others: at the top dose activity change, negative = inhibition, usual class: inhibitors; HEK293T ELG1-luciferase reporter, luminescence, 16 h; DNA damage induced by 5-fluorouridine; note: % is set by controls: 0 for no effect and ±100 for the full control effect; nearly all actives have a fitted effect of over 55% in size
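Cells (2,000 per well) received 5-fluorouridine plus test compound or DMSO and were incubated 16 hr at 37 °C, 5% CO2. Luciferase activity was read by luminescence 30 min after ONE-Glo addition; signal suppression marked inhibition of damage-induced ELG1 function.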
Rab9 promoter act: qHTS Assay for Rab9 Promoter Activators. Huh7 Rab9 promoter-luciferase reporter, luminescence, 24 h. Potency, µM (top dose mostly 9.22 µM), inactives show at the highest dose activation, negative = inhibition, usual class: activators. actives 2.8% (n = 320,000); note: % of control where 0% means no effect; nearly all actives have a fitted effect of over 60% in size
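Luminescence read-out: Huh7 cells stably expressing Rab9-luciferase, treated 24 h with compound at 37 °C, then lysed with luciferase reagent for 10 min at ambient before reading.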
SMN2 splice enh: qHTS Assay for Enhancers of SMN2 Splice Variant Expression. HEK293 SMN2-luciferase splicing reporter, luminescence, 30-36 h. Potency, µM (highest dose often 46.1 µM), for inactives: at the highest dose activity change, positive = activation, actives largely listed as activators. actives 2.8% (n = 210,000); note: % of control where 0% means no effect; nearly all actives have a fitted effect of over 55% in size
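HEK293 cells carry an SMN2 […]–luciferase reporter in which exon 7 inclusion puts luciferase in frame. Cells were plated 10-12 h before compound addition, then incubated 30-36 h at 37C. ONE-Glo luminescence was read; sodium butyrate at 4.5 mM final served as control.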
FLuc modulator: qHTS profiling assay for firefly luciferase inhibitor/activator using purifed enzyme and Km concentrations of substrates (counterscreen for miR-21 project). Luciferin 4-monooxygenase (Photinus pyralis), P08659. purified FLuc, Km substrates, luminescence inhibition. actives 6.9% (n = 360,000). Potency, µM (titrated, usually from 57.5 µM), inactives show at the highest dose activity change, negative = inhibition, usual class: inhibitors. AID 588342, 2011;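 note: plate controls were vehicle for no effect and reference inhibitor for full effect; nearly all actives have a fitted effect of over 55% in size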
Target sequence (P08659 whole entry, looked up): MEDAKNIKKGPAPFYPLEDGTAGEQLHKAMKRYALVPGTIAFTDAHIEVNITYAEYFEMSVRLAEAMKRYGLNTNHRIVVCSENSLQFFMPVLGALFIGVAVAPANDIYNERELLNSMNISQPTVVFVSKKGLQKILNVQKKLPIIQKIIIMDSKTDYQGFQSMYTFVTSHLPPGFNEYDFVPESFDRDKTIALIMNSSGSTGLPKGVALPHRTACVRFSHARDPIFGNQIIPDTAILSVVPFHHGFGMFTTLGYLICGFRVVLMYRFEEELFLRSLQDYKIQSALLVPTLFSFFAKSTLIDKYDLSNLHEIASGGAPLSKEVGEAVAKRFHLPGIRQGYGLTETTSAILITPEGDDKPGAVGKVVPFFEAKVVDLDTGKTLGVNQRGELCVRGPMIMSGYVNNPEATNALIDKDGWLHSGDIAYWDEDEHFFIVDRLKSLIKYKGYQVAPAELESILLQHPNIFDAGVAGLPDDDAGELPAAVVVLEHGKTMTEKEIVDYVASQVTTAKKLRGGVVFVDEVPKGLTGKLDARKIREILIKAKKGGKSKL
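Purified P. pyralis luciferase (10nM final) with 10uM D-luciferin and 10uM ATP (Km levels) in 50mM Tris acetate pH 7.5, 10mM Mg acetate, 0.01% Tween-20, 0.05% BSA; qHTS 6-point titration, ~60 µM downward; luminescence read.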
ELG1 genotox: qHTS screen for small molecules that induce genotoxicity in human embryonic kidney (HEK293T) cells expressing luciferase-tagged ELG1; Potency, µM (series often up to 46 µM), without a hit: at the top dose activity change, positive = activation, most hits filed as activators; HEK293T ELG1-luciferase reporter, luminescence, 16 h; actives 1.3% (n = 330,000); AID 504466, 2011; note: % of control where 0% means no effect; nearly all actives have a fitted effect of over 60% in size
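Quantitative HTS format in 1536-well plates. HEK293T ELG1-luciferase reporter cells receive test compound and are incubated 16 hr at 37 °C, 5% CO2; ONE-Glo added, 30 min room temperature, then luminescence read.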
Starred values were filed as active, the others as inactive; [ ] = another dose, or the depositor's remark. Calls come from the whole dose curve; as a rule, active = well fitted curve in the direction sought with a large enough effect; inconclusive = small, poorly fitted or top-dose-only effect, or another doubt; inactive = no such curve, though single readings can be large; an effect the other way counts as inactive or inconclusive. Potency is the fitted concentration of half-maximal effect.

For CCN(CC)c1ccc(NC(=S)NCC2CCCO2)cc1 (configuration not stated) the results were NPC1 prom act 15.5%, ELG1 DNA repair 6.6%, Rab9 promoter act inconclusive, SMN2 splice enh 9.9%, FLuc modulator -6.1% and ELG1 genotox 4.0%.
COc1cc(/C=N/N(c2ccccc2)c2ccccc2)ccc1O was read as NPC1 prom act -0.6%, ELG1 DNA repair -2.7%, Rab9 promoter act -0.5%, FLuc modulator 19µM* and ELG1 genotox 0.5%.
Screening CCCc1nn(-c2ccccc2)c2c1C(c1cccs1)C(C#N)=C(N)O2 (configuration not stated) returned NPC1 prom act -0.5%, ELG1 DNA repair inconclusive, Rab9 promoter act 2.5%, SMN2 splice enh -9.9%, FLuc modulator -6.1% and ELG1 genotox 0.4%.
For Fc1ccc2nc(C3CCN(Cc4nc(CC5CC5)no4)CC3)[nH]c2c1 the results were NPC1 prom act -0.6%, ELG1 DNA repair inconclusive, Rab9 promoter act -2.3%, FLuc modulator -3.1% and ELG1 genotox -4.6%.
For CCOc1cc(/C=N/NC(=O)c2ccc3c(c2)OCCO3)cc(Br)c1O the results were NPC1 prom act 8.8%, ELG1 DNA repair 5.1%, Rab9 promoter act 12.6%, FLuc modulator 21.3µM* and ELG1 genotox 10.4%.
Screening Cc1ccc(NC(=O)COc2ccccc2)cc1Cl returned NPC1 prom act -5.1%, ELG1 DNA repair 18.3%, Rab9 promoter act -0.1%, FLuc modulator inconclusive and ELG1 genotox 15.4%.
CSc1ccc(Cl)c(C(=O)OCC(=O)N2CCN(c3ccccc3)CC2)c1 was read as NPC1 prom act -0.9%, ELG1 DNA repair -28.7%, Rab9 promoter act 1.8%, FLuc modulator -14.9% and ELG1 genotox 0.2%.
`O=S(=O)(Nc1nc2ccccc2nc1N1CCc2ccccc2C1)c1ccc(Br)cc1` gave NPC1 prom act -2.1%, ELG1 DNA repair inconclusive, Rab9 promoter act -2.3%, SMN2 splice enh inconclusive, FLuc modulator 15.1µM* and ELG1 genotox inconclusive.
Screening Cc1cccc(N2CCN(C(=O)c3cccc(N4CCCC4=O)c3)C(C)C2)c1 (configuration not stated) returned NPC1 prom act -31.1%, ELG1 DNA repair inconclusive, Rab9 promoter act -25.7%, FLuc modulator 0.7% and ELG1 genotox -2.7%.
For Oc1cccc(Nc2cc(-c3ccccc3)ncn2)c1 the results were FLuc modulator 16.9µM*.
`Clc1cccc(N/N=C/c2ccncc2)c1` gave NPC1 prom act 25.6%, ELG1 DNA repair inconclusive, Rab9 promoter act inconclusive, SMN2 splice enh inconclusive, FLuc modulator 16.9µM* and ELG1 genotox inconclusive.
`CCCc1cc(=O)[nH]c(SCC(=O)Nc2oc(C)c3c(C)n[nH]c(=O)c23)n1` gave NPC1 prom act 6.2%, ELG1 DNA repair 2.8%, Rab9 promoter act 0.3%, FLuc modulator 5.2% and ELG1 genotox -6.4%.
CC(=O)c1c(C)[nH]c(C(=O)Nc2ccc(Cl)c(S(=O)(=O)N(C)C)c2)c1C was read as NPC1 prom act 3.55µM*, ELG1 DNA repair inconclusive, Rab9 promoter act 3.16µM*, SMN2 splice enh 11.2µM*, FLuc modulator 16.9µM* and ELG1 genotox 18.3µM*.
Screening Cc1ccc(-c2cc(C(=O)N3CCN(c4ccc(F)cc4)CC3)c3ccccc3n2)o1 returned NPC1 prom act 2.3%, ELG1 DNA repair 0.0%, Rab9 promoter act 15.9%, SMN2 splice enh 14.0%, FLuc modulator 3.38µM* and ELG1 genotox -6.6%.
Screening Nc1ncnc2nc(N3CCN(CCO)CC3)[nH]c12 returned SMN2 splice enh -3.4%[9.22 µM].
CCCC(=O)Nc1ccc(C2C(=O)c3ccccc3C2=O)cc1 was read as NPC1 prom act 1.58µM*, ELG1 DNA repair inconclusive, Rab9 promoter act 3.55µM*, FLuc modulator 1.07µM* and ELG1 genotox 19.7%.
`COc1ccc(/C=N/Nc2ncccc2[N+](=O)[O-])c(OC)c1` gave NPC1 prom act inconclusive, ELG1 DNA repair inconclusive, Rab9 promoter act 3.55µM*, SMN2 splice enh 11.2µM*, FLuc modulator 1.07µM* and ELG1 genotox 2.59µM*.
Screening CSc1ccccc1NC(=O)CN(C)CC(=O)c1c(C)[nH]c2ccccc12 returned NPC1 prom act -2.2%, ELG1 DNA repair -23.8%, Rab9 promoter act -3.9%, FLuc modulator -4.3% and ELG1 genotox -1.0%.
COc1cccc(NC(=O)CN(C)C(=O)/C=C/c2cn(Cc3ccccc3)nc2-c2cccnc2)c1 was read as NPC1 prom act -1.2%, ELG1 DNA repair 14.6µM*, Rab9 promoter act -3.0%, FLuc modulator -0.5% and ELG1 genotox 0.9%.
Screening O=C(NCC1CCN(c2ccc(S(=O)(=O)N3CCOCC3)cc2)CC1)c1ccc(Cl)cc1 returned NPC1 prom act -2.9%, ELG1 DNA repair 20.6µM*, Rab9 promoter act -9.6%, SMN2 splice enh -62.6%, FLuc modulator -1.3% and ELG1 genotox -10.2%.
For Fc1ccc(-n2nnc(-c3ccccc3Cl)n2)cc1 the results were NPC1 prom act -5.5%, ELG1 DNA repair 8.5%, Rab9 promoter act -4.0%, FLuc modulator 0.1% and ELG1 genotox -1.8%.
Screening CC(C)(C)NC(=S)N/N=C/c1cccnc1 returned NPC1 prom act -5.6%, ELG1 DNA repair 12.1%, Rab9 promoter act -7.8%, FLuc modulator -0.9% and ELG1 genotox 0.7%.
Screening NC(=O)c1ccccc1NC(=O)CSc1nc2c(c(=O)[nH]1)CCCC2 returned NPC1 prom act -1.1%, ELG1 DNA repair -0.2%, Rab9 promoter act -0.9%, FLuc modulator 8.0% and ELG1 genotox -7.5%.
C=CCn1c(C)nc2c(sc3nc4c(cc32)COC(C)(C)C4)c1=O was read as NPC1 prom act 1.78µM*, ELG1 DNA repair inconclusive, Rab9 promoter act 2µM*, FLuc modulator 10.7µM* and ELG1 genotox inconclusive.
`CCOc1cc(N2CCOCC2)c(OCC)cc1NC(=O)COc1ncnc2ccccc12` gave NPC1 prom act -4.1%, ELG1 DNA repair -31.4%, Rab9 promoter act 0.9%, SMN2 splice enh 6.2%, FLuc modulator -1.4% and ELG1 genotox -2.0%.
CC1CCCC(NC(=O)CN2CCN(S(=O)(=O)c3ccc(Br)s3)CC2)C1C (configuration not stated) was read as NPC1 prom act 0.0%, ELG1 DNA repair -12.5%, Rab9 promoter act -11.6%, FLuc modulator -7.0% and ELG1 genotox -1.3%.
